Broadly, the AC50 is the concentration giving half of the maximal activity seen.

Data on 19 molecules can be found in PubChem BioAssay (EPA / NIEHS).

Test [1] in a line: TOX21_p53_BLA_p2_viability: Viability Assessment in the Tox21 HCT-116 p53 Agonism Beta-lactamase Assay, Phase 2 (AID 2283591).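 Also: compound exposure lasted 16 h at 37 °C; actives lower the ATP signal meaning cytotoxicity.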 In short, it runs like this: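 HCT-116 p53-bla cells (4000/well) rested 5 h at 37C, then received compounds in DMSO (217-fold dilution) for 16 h at 37C, 5% CO2. After the CCF4 read, CellTiter-Glo was added; ATP luminescence was read after 30 min at room temperature.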

Test [2] addresses Cellular tumor antigen p53 (Homo sapiens) (UniProt P04637). Put plainly: TOX21_p53_BLA_p2_ratio: Tox21 HCT-116 p53 Agonism Beta-lactamase Assay, Ratio, Phase 2 (AID 2283592). In short, it runs like this:
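In this cell-based reporter format, HCT116 cells were dosed with chemicals delivered from DMSO by 217-fold dilution and incubated 16 h at 37C. Emission at 460 and 530 nm after 2 h CCF4-AM loading provided the ratio, fitted upward versus DMSO.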

The nature of test [3]: TOX21_p53_BLA_p3_viability: Viability Assessment in the Tox21 HCT-116 p53 Agonism Beta-lactamase Assay, Phase 3 (AID 2283593).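 Also: cells exposed to compound for 16 h before reading.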 The method in brief:
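HCT-116 cells (4000/well) rested 5 h at 37C, then got DMSO compounds by pin tool (217-fold dilution) for 16 h at 37C, 5% CO2. After the bla read, CellTiter-Glo was added and luminescence read at 30 min, room temperature.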

Test [4] in a line: TOX21_p53_BLA_p5_viability: Viability Assessment in the Tox21 HCT-116 p53 Agonism Beta-lactamase Assay, Phase 5 (AID 2283600). In short, it runs like this:
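Compounds, pinned from DMSO at 217-fold dilution, were left on the cells for 16 h. The viability endpoint was ATP content measured by CellTiter-Glo luminescence, where falling signal reflects cytotoxicity.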

Test [5] can be described thus: Tanguay_ZF_120hpf_MORT_legacy: (Legacy) Oregon State University Tanguay Lab 120 Hour Post-fertilization zebrafish Assay for Mortality (AID 2283633).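 As to AC50: fitted as increase in binary mortality versus DMSO negative control.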 In short, it runs like this:
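Brightfield scoring of embryo death (binary) at 24 and 120 hpf; static exposure 6–120 hpf, 28C, sealed and foil-covered. Pronase-dechorionated 5D wild-type larvae, single embryo per well. DMSO 0.64% v/v; trimethyltin chloride 5uM positive control.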

The nature of test [6]: Tanguay_ZF_120hpf_YSE_legacy: (Legacy) Oregon State University Tanguay Lab 120 Hour Post-fertilization zebrafish Assay for Yolk Sac Edema (AID 2283634). The method in brief:
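Binary brightfield scoring of yolk sac edema at 120 hpf; DMSO baseline, gain-of-signal fitting. Dechorionated 5D larvae, one per well, static exposure 6–120 hpf, 28C, 0.64% DMSO. Dead embryos not scored.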

The target of test [7] is Cellular tumor antigen p53 (Homo sapiens) (UniProt P04637). As to the kind of experiment: TOX21_p53_BLA_p3_ratio: Tox21 HCT-116 p53 Agonism Beta-lactamase Assay, Ratio, Phase 3 (AID 2283596). In short, it runs like this: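 HCT116 p53-bla cells (4000/well) given compound in DMSO (217-fold dilution) after 5 h, incubated 16 h at 37C. CCF4-AM substrate 2 h at room temperature; 460/530 nm emission ratio, gain fitted against DMSO.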
Sequence of Cellular tumor antigen p53 (Homo sapiens) (P04637 whole entry, looked up): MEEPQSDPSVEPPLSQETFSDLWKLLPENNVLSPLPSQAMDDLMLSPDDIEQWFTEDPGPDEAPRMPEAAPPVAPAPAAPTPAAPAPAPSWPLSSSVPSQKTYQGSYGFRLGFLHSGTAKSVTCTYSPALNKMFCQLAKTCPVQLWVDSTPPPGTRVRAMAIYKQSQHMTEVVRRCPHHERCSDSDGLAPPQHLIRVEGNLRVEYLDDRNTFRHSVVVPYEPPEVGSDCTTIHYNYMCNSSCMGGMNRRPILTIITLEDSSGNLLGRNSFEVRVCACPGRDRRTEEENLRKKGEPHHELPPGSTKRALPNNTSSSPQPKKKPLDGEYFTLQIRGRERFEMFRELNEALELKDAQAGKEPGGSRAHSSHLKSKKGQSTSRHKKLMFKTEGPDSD

A short description of test [8]: TOX21_p53_BLA_p4_viability: Viability Assessment in the Tox21 HCT-116 p53 Agonism Beta-lactamase Assay, Phase 4 (AID 2283597).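 Also: hits lower the luminescence signal meaning cytotoxicity.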 In short, it runs like this: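 We seeded HCT116 p53 reporter cells at 4000/well and waited 5 h. We then added compounds in DMSO at a 217-fold dilution and incubated for 16 h. Viability was read as CellTiter-Glo luminescence after 30 min at RT.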

Test [9] addresses Cellular tumor antigen p53 (Homo sapiens) (UniProt P04637). As to the kind of experiment: TOX21_p53_BLA_p5_ratio: Tox21 HCT-116 p53 Agonism Beta-lactamase Assay, Ratio, Phase 5 (AID 2283599). The method in brief: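 HCT-116 cells carrying a p53-inducible beta-lactamase reporter were seeded at 4000 cells/well and dosed after 5 h with compound in DMSO (217-fold dilution). After 16 h at 37C, CCF4-AM substrate was added for 2 h, and the 460/530 nm emission ratio was scored as gain-of-signal versus DMSO.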

Test [10] has the same target. As to the kind of experiment: TOX21_p53_BLA_p4_ratio: Tox21 HCT-116 p53 Agonism Beta-lactamase Assay, Ratio, Phase 4 (AID 2283601). In short, it runs like this:
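HCT116 cells carrying an inducible beta-lactamase reporter were plated at 4000 cells/well, rested 5 h, then exposed to compounds in DMSO (217-fold dilution) for 16 h at 37C. CCF4-AM substrate was loaded 2 h at room temperature; 460/530 nm emission ratio scored gain-of-signal versus DMSO.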

Where “and” joins values, the source holds several entries; their conditions need not be identical. Identical values can stand only once. Results filed as inconclusive are left out. Some structures have more than one record in an assay (separate samples or runs), and their calls can disagree. Calls of active or inactive are those of the source. The calls were made as follows: active = hit-call score of the fitted dose curve at least 0.9, where 1 is the maximum; inconclusive = response in the unintended direction; inactive = score below 0.9.

Take `CCCCC(CC)COC(=O)CCCCCCCCC(=O)OCC(CC)CCCC` (stereo not given): the molecule was classed as inactive in [1], in test [2], in [3], in [4], in test [5] and in test [6].
For `Cc1ccc(S(=O)(=O)O)cc1C`, the call in test [1], in [2], in test [3], in test [7], in test [8] and in test [9] was inactive. The outcome in [10], in test [5] and in test [6] was inactive.
Take `Cn1cnc([N+](=O)[O-])c1Sc1ncnc2nc[nH]c12`: the call in test [1], in test [3], in [8], in test [4], in [5] and in test [6] was inactive. The AC50 in [2] is 18.9 µM (active) and 31.3 µM (active); in test [3] it was 4.91 µM (active); in test [7] it was 30 µM (active) and 33.1 µM (active); in test [8], 1.62 µM (active); in test [9] it was 29.8 µM (active) and 34.8 µM (active); in [10], 22.2 µM (active) and 34.3 µM (active).
With `CC(=O)OCCC(C)C`, the molecule was classed as inactive in test [1], in test [2], in [3], in [7], in test [8] and in [9]. Besides, the outcome in [10] and in test [5] was inactive.
`C=CC(=C)CCC=C(C)C`: the result in test [1], in test [2], in test [7], in [8], in test [9] and in [4] was inactive. The result in test [10] and in [5] was inactive.
Regarding `CC(C)CCCCCCCOC(=O)CCCCC(=O)OCCCCCCCC(C)C`, the result in test [1], in test [2], in [3], in [7], in test [10] and in test [5] was inactive. In addition, in [6], the call was inactive.
Regarding `COc1ccc2sc(C(=O)Nc3nnn[nH]3)c(OC(C)C)c2c1`, the figures for the AC50 in test [1], in [3] and in [8] were 13.2 µM (active), 17.8 µM (active) and 14.3 µM (active), respectively. For the same molecule, the result in test [2], in test [7], in [9], in [4], in test [10] and in [5] was inactive. For the same molecule, the molecule was classed as inactive in test [6].
For `CCCCCCc1ccc(O)cc1O`, the AC50 in test [1] is 69.2 µM (active) and 73.3 µM (active); in [2], 53.5 µM (active) and 42.9 µM (active); in [3], 67.1 µM (active); in test [7], 63.9 µM (active); in [8], 69.2 µM (active) and 73 µM (active); in [9] it was 78.1 µM (active) and 68.4 µM (active). In addition, the AC50 in [4] was 74.9 µM (active); in test [10] it was 51.2 µM (active) and 63.3 µM (active) and 39.6 µM (active); in test [5], 25.9 µM (active). In addition, the outcome in [2], in test [3], in [7], in [8], in test [9] and in [4] was inactive.
Consider `Nc1cccc(N)c1`, for which the molecule was classed as inactive in [1], in [2], in [3], in [7], in test [8] and in test [9]. The outcome in test [4], in test [10], in [5] and in test [6] was inactive.
As to `CC1=CC(=O)CC(C)(C)C1`, the call in [1], in test [2], in [3], in test [7], in test [8] and in test [9] was inactive. Further, the call in [4], in test [10] and in test [5] was inactive.
As to `CCCCCCCCCCCCc1ccccc1`, the call in test [1], in test [2], in [3], in test [7], in test [9] and in test [10] was inactive. The outcome in [5] and in test [6] was inactive.
`CCc1cc(SCc2sc(-c3ccc(C(F)(F)F)cc3)nc2CN2CCN(c3ccc(OC)cc3)CC2)ccc1OCC(=O)O`: the AC50 in test [1] was 7.48 µM (active); in test [2] it was 46.1 µM (active); in test [3], 17.2 µM (active); in test [7], 59.9 µM (active); in test [8] it was 4.42 µM (active); in test [9], 67 µM (active). The AC50 in [4] is 9.98 µM (active); in test [10], 9.5 µM (active). In addition, the molecule was classed as inactive in test [5].
Regarding `CCOC(=O)COc1ccc2c(c1)CC(NCC(O)c1cccc(Cl)c1)CC2` (stereo not given), the AC50 is 67.3 µM (active) in test [1]; 70.3 µM (active) in [2]; 80 µM (active) in test [8]; 71.7 µM (active) in test [10]; 15.6 µM (active) in test [5]. Besides, the result in test [3], in [7], in [9], in test [4] and in [6] was inactive.
As for `O=P(OC(CCl)CCl)(OC(CCl)CCl)OC(CCl)CCl`, the molecule was classed as inactive in [1], in test [2], in test [3], in [7], in test [9] and in test [4]. Besides, the outcome in test [10] and in [5] was inactive. The AC50 in test [8] is 53.8 µM (active).
For the molecule `CC(C)=CCCC(C)CCO` (stereo not given), the result in test [1], in test [2], in [3], in test [8], in test [9] and in test [4] was inactive. In addition, the molecule was called inactive in test [5] and in test [6].
For `CCCN(C1CCN(C(=O)C2CCNCC2)CC1)[C@@H]1CCc2ccc(OC)cc2C1`, the molecule was called inactive in [1], in test [2], in [3], in [7], in [4] and in test [10]. Moreover, in test [5], the result was inactive.
As for `CCOc1cccc(-n2cc(C(=O)N3CCN(c4cc(C(=O)O)c5ccccc5c4)CC3)nc2-c2ccc(C)cc2)c1`, the AC50 was 10.6 µM (active) in [1]; 18 µM (active) in test [2]; 28.6 µM (active) in test [3]; 41.7 µM (active) in test [7]; 13.3 µM (active) in test [8]; 58.1 µM (active) in test [9]. The AC50 in test [4] was 36.4 µM (active); in test [10] it was 24.1 µM (active). Also, the outcome in [5] and in [6] was inactive.
Consider `O=c1n(CC2CO2)c(=O)n(CC2CO2)c(=O)n1CC1CO1` (stereo not given), for which the result in test [1], in [3], in test [8], in test [4] and in [5] was inactive. Besides, the concentration at half-maximal activity (AC50) in test [2] is 19.6 µM (active) and 9.81 µM (active) and 20.5 µM (active); in [3] it was 74.3 µM (active); in test [7] it was 26.8 µM (active) and 19.6 µM (active); in [8], 51.2 µM (active); in test [9], 32.2 µM (active) and 10.7 µM (active) and 22.6 µM (active); in test [10], 33.7 µM (active) and 32.1 µM (active) and 23.5 µM (active).
For `Oc1ccc2c(c1)-c1ccccc1C2`, the outcome in test [1], in test [2], in test [3], in test [7], in test [8] and in test [9] was inactive. The outcome in test [4] and in [5] was inactive. Further, the AC50 in test [10] is 79.7 µM (active).
